The values that follow come from PubChem BioAssay AID1159580 (chemical genetic matrix, 2015).

In all, about 5,500 compounds went through this assay and about 2,000 (36%) were called active. Inconclusive results (about 18%) are left out. The list shows a part of the results. Unmarked numbers belong to inactive results. No stated cut-off is given here; in the data, active means normalized growth mostly below about 0.91 (no sharp cut-off); inconclusive means no clear call, values can overlap the other calls; inactive means mostly above about 0.92.

The assay can be described thus: chemical genetic growth profiling, strain panel (AID 1159580).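 Further: tested at 20 µM; growth read once vehicle control cultures reached saturation at 30 °C; 1 = growth at the plate median or of vehicle wells; lower values mean less growth of the strain.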 The settings on record: S. cerevisiae deletion strains, growth OD.

For the compound `C[N+](C)(C)CCOC(=O)CBr`, the normalized growth reads like this: (locus YDR150W, strain NUM1, hits give low values) 1.06 [resistant] (active); (locus YDR363W, strain ESC2, hits give low values) 1.05; (locus YER002W, strain NOP16, hits give low values) 1; (locus YGR078C, strain PAC10, hits give low values) 1.02; (locus YMR263W, strain SAP30, hits give low values) 1.01; (locus YNL153C, strain GIM3, hits give low values) 1.07. Further, the normalized growth (locus YNL175C, strain NOP13, hits give low values) was 1.02; the normalized growth (locus YNL197C, strain WHI3, hits give low values) is 0.985; the normalized growth (locus YNL224C, strain SQS1, hits give low values) is 1.01; the normalized growth (locus YOR083W, strain WHI5 (second series), hits give low values) is 1.05; the normalized growth (locus YPL241C, strain CIN2, hits give low values) is 1.01.
